Source: paper PMC5540273 (PLoS ONE, 2017)

system: GRK7; settings: concentration: 1 μM,replicates: in singlicate; n = 1
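Further: KINOMEscan kinase panel screen.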

| SMILES | %Inh |
| --- | --- |
| C=CC(=O)Nc1cc2c(Nc3ccc(F)c(Cl)c3)ncnc2cc1OCCCN1CCOCC1 [GW781483] | 0% |
| CC(C)Nc1cc(-c2ccc3c(N)n[nH]c3c2)nc(N)n1 [GSK2221681] | 0% |
| COc1ccc(C[C@@H](CN)NC(=O)c2cc(Br)c(-c3ccnc4[nH]ccc34)s2)cc1.Cl.Cl [GSK1389063] | 98.8% |
| Cc1occc1-c1nc(N)c(OC[C@@H](N)Cc2c[nH]c3ccccc23)cc1-c1cc2c(C)n[nH]c2cn1 [GSK1660450] | 87% |
| Cc1ccc2c(-c3ccncc3)c(-c3ccc(F)cc3)nn2c1.Cl [GW461484] | 66% |
| O=C(NCCCN1CCOC1=O)c1cnc(NCc2cc(Cl)ccc2Cl)nc1NC1CCCC1 | 0% |
| Cc1n[nH]c2ccc(-c3cc(OC[C@@H](N)Cc4ccccc4)cnc3-c3ccoc3)cc12.O=C(O)C(F)(F)F.O=C(O)C(F)(F)F [GSK507358] | 0% |
| Cc1cc2cn[nH]c2cc1-c1cccc2c(N)c(C(N)=O)nnc12 | 0% |
| NC(=O)c1cc(-c2ccccc2)cc2c(C3CCNCC3)c[nH]c12 [GSK301362] | 0% |
| Cc1ccc(-n2nc(C(C)(C)C)cc2NC(=O)Nc2ccc(OCCN3CCOCC3)c3ccccc23)cc1 [GW839464] | 0% |
| CC(C)N1C(=O)Cc2cc(Nc3ncc(C(F)(F)F)c(NCc4cccc(S(C)(=O)=O)c4)n3)ccc21 | 10% |
| O=C(NCCNc1ccnc(NCc2ccc(F)cc2)n1)c1cc2ccccc2s1 [GSK1379944] | 0% |
| CNC(=O)c1ccccc1Sc1ccc2c(/C=C/c3ccccn3)n[nH]c2c1 | 0% |
| Nc1nc(Nc2ccccc2)cc(-c2ccc3c(N)n[nH]c3c2)n1 [GSK2225749] | 0% |
| CCN(CC)CCCCNc1ncc2cc(-c3c(Cl)cccc3Cl)c(NC(=O)NC(C)(C)C)nc2n1 | 0% |
| Cc1cc(C(=O)Nc2ccc(Oc3ccc4nc(NC(=O)C5CC5)cn4n3)cc2)nn1-c1ccccc1 | 0% |
| CN(C)CC(O)COc1ccc(Nc2nccc(-c3cnn4nc(N5CCOCC5)ccc34)n2)cc1 (stereo not drawn) [GW767488] | 37% |
| Cl.Cl.Nc1nc(-c2ccc3c(N)n[nH]c3c2)cc(N2CCCC(NC(=O)c3ccccc3)C2)n1 (stereo not drawn) [GSK2286775] | 0% |
| CN(C)CCOc1ccc(-c2cc(-c3c[nH]nc3-c3ccccn3)ccn2)cc1 [GW835314] | 0% |
| C[C@@H]1CCN(C(=O)CC#N)C[C@@H]1N(C)c1ncnc2[nH]ccc12 | 25% |
| Cl.Cl.NC[C@H](CC1CCCCC1)NC(=O)c1cc(Br)c(-c2ccnc3[nH]ccc23)s1 [GSK1581427] | 90% |
| Cl.Cl.NC[C@H](Cc1ccc(C(F)(F)F)cc1)NC(=O)c1cc(Br)c(-c2ccnc3[nH]ccc23)s1 [GSK1487252] | 95.3% |
| Cl.Oc1cc(-c2nc(-c3ccccc3)[nH]c2-c2ccncc2)ccc1Cl [SB-386023] | 7% |
| C[C@H]1Oc2cc(cnc2N)-c2c(nn(C)c2C#N)CN(C)C(=O)c2ccc(F)cc21 | 94.3% |
| C[C@@H](Oc1cc(-c2cnn(C3CCNCC3)c2)cnc1N)c1c(Cl)ccc(F)c1Cl | 0% |
| CCn1c(-c2nonc2N)nc2c(C#CC(C)(C)O)nc(OCCN)cc21.Cl.Cl [GSK902056] | 0% |
| CCN(CC)CCOc1ccc(Nc2ncc3cc(-c4c(Cl)cccc4Cl)c(=O)n(C)c3n2)cc1 [SB-601273] | 0% |

system: GSK3A; settings: concentration: 1 μM,replicates: in singlicate; n = 1

| SMILES | %Inh |
| --- | --- |
| C=CC(=O)Nc1cc2c(Nc3ccc(F)c(Cl)c3)ncnc2cc1OCCCN1CCOCC1 [GW781483] | 0% |
| CC(C)Nc1cc(-c2ccc3c(N)n[nH]c3c2)nc(N)n1 [GSK2221681] | 0% |
| COc1ccc(C[C@@H](CN)NC(=O)c2cc(Br)c(-c3ccnc4[nH]ccc34)s2)cc1.Cl.Cl [GSK1389063] | 0% |
| Cc1occc1-c1nc(N)c(OC[C@@H](N)Cc2c[nH]c3ccccc23)cc1-c1cc2c(C)n[nH]c2cn1 [GSK1660450] | 95.7% |
| Cc1ccc2c(-c3ccncc3)c(-c3ccc(F)cc3)nn2c1.Cl [GW461484] | 26% |
| O=C(NCCCN1CCOC1=O)c1cnc(NCc2cc(Cl)ccc2Cl)nc1NC1CCCC1 | 10% |
| Cc1n[nH]c2ccc(-c3cc(OC[C@@H](N)Cc4ccccc4)cnc3-c3ccoc3)cc12.O=C(O)C(F)(F)F.O=C(O)C(F)(F)F [GSK507358] | 80% |
| Cc1cc2cn[nH]c2cc1-c1cccc2c(N)c(C(N)=O)nnc12 | 0% |
| NC(=O)c1cc(-c2ccccc2)cc2c(C3CCNCC3)c[nH]c12 [GSK301362] | 0% |
| Cc1ccc(-n2nc(C(C)(C)C)cc2NC(=O)Nc2ccc(OCCN3CCOCC3)c3ccccc23)cc1 [GW839464] | 29% |
| CC(C)N1C(=O)Cc2cc(Nc3ncc(C(F)(F)F)c(NCc4cccc(S(C)(=O)=O)c4)n3)ccc21 | 47% |
| O=C(NCCNc1ccnc(NCc2ccc(F)cc2)n1)c1cc2ccccc2s1 [GSK1379944] | 6% |
| CNC(=O)c1ccccc1Sc1ccc2c(/C=C/c3ccccn3)n[nH]c2c1 | 0% |
| Nc1nc(Nc2ccccc2)cc(-c2ccc3c(N)n[nH]c3c2)n1 [GSK2225749] | 0% |
| CCN(CC)CCCCNc1ncc2cc(-c3c(Cl)cccc3Cl)c(NC(=O)NC(C)(C)C)nc2n1 | 0% |
| Cc1cc(C(=O)Nc2ccc(Oc3ccc4nc(NC(=O)C5CC5)cn4n3)cc2)nn1-c1ccccc1 | 0% |
| CN(C)CC(O)COc1ccc(Nc2nccc(-c3cnn4nc(N5CCOCC5)ccc34)n2)cc1 (stereo not drawn) [GW767488] | 4% |
| Cl.Cl.Nc1nc(-c2ccc3c(N)n[nH]c3c2)cc(N2CCCC(NC(=O)c3ccccc3)C2)n1 (stereo not drawn) [GSK2286775] | 0% |
| CN(C)CCOc1ccc(-c2cc(-c3c[nH]nc3-c3ccccn3)ccn2)cc1 [GW835314] | 0% |
| C[C@@H]1CCN(C(=O)CC#N)C[C@@H]1N(C)c1ncnc2[nH]ccc12 | 0% |
| Cl.Cl.NC[C@H](CC1CCCCC1)NC(=O)c1cc(Br)c(-c2ccnc3[nH]ccc23)s1 [GSK1581427] | 0% |
| Cl.Cl.NC[C@H](Cc1ccc(C(F)(F)F)cc1)NC(=O)c1cc(Br)c(-c2ccnc3[nH]ccc23)s1 [GSK1487252] | 0% |
| Cl.Oc1cc(-c2nc(-c3ccccc3)[nH]c2-c2ccncc2)ccc1Cl [SB-386023] | 17% |
| C[C@H]1Oc2cc(cnc2N)-c2c(nn(C)c2C#N)CN(C)C(=O)c2ccc(F)cc21 | 21% |
| C[C@@H](Oc1cc(-c2cnn(C3CCNCC3)c2)cnc1N)c1c(Cl)ccc(F)c1Cl | 68% |
| CCn1c(-c2nonc2N)nc2c(C#CC(C)(C)O)nc(OCCN)cc21.Cl.Cl [GSK902056] | 63% |
| CCN(CC)CCOc1ccc(Nc2ncc3cc(-c4c(Cl)cccc4Cl)c(=O)n(C)c3n2)cc1 [SB-601273] | 17% |
